From PubChem BioAssay
CYP2C19 inhib = blocks human cytochrome P450 2C19 | P33261 | CYP2C19 Supersomes, luciferin-H EGE luminescence, 30 min | inhibition, % at 5 µM | 96,000 tested, 21% active;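 active means CYP2C19 inhibition above a set limit at 5 µM in the primary screen, cut at about 50% in these data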
CYP2C9 inhib = blocks human cytochrome P450 2C9. inhibition, % at 5 µM. 96,000 tested, 20% active. P11712. CYP2C9 Supersomes, luciferin-H conversion, luminescence;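 active means blocking of liver enzyme CYP2C9 beyond about 50% at 5 µM, limit read from the data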
Target sequence (P11712 whole entry, looked up): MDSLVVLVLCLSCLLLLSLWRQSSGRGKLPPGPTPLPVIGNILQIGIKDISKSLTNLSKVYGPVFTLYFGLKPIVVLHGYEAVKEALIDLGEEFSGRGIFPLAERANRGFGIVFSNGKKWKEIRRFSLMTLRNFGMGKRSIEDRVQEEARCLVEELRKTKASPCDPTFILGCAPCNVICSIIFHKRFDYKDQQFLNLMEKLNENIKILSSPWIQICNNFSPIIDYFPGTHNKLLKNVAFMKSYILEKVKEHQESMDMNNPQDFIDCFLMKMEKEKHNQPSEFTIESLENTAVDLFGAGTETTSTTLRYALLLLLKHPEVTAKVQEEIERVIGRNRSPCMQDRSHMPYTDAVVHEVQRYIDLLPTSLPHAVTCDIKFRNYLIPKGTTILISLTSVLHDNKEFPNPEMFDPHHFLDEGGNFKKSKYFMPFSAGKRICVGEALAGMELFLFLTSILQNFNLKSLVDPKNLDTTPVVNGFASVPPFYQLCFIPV
CYP2C19 activ = cytochrome P450 2C19 (human) activation. activation factor at 5 µM. P33261. 96,000 tested, under 10 active. recombinant CYP2C19, luciferin-H EGE luminescence; hits give high values; 0 = fully inhibited enzyme, 1 = untreated enzyme;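 active means activation factor of at least 2 at 5 µM in the primary screen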
MRP resist rev = compounds reversing MRP-mediated drug resistance; differential viability (reversal), % at 10 µM; H69AR cells + 2 uM doxorubicin, CellTiter-Glo, 72 h; AID 602; 85,000 tested, 0.04% active;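 active means viability drop by adding the cancer drug above about 55%, with treated viability meeting a 40% cutoff, limit read from the data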;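 further: larger differential means the compound sensitizes cells more to doxorubicin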
CYP2C9 activ = activators of human CYP2C9; recombinant CYP2C9, luciferin-H conversion, luminescence; hits give high values; factor 1 = untreated enzyme, 0 = blocked; activation factor at 5 µM; 96,000 tested, 1.4% active;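 active means activation factor of 2 or more for CYP2C9 at a 5 µM dose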
MRP-1 activ = activators of MRP-1; H69AR cells + doxorubicin, viability rescue, CellTiter-Glo; viability increase, % at 10 µM; 140,000 tested, 0.61% active; AID 799;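 active means viability gain under doxorubicin at or above a set limit, the compound median plus 3 SD, cut at about 4.7% in these data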;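 further: MRP-1 overexpressing cells given doxorubicin 25 µM after compound pretreatment; 18-22 h compound pretreatment then 72 h with doxorubicin before readout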
Of the large screens only hits and unclear results are named; the others gave an inactive call. This is a sample that favours compounds with a hit; in the whole collection about 21% have one here.

Nc1c(C(=O)NCCc2ccc(Cl)cc2)sc2ccc(S(=O)(=O)N3CCCCC3)cc12	none (no result: CYP2C19 inhib, CYP2C9 inhib, CYP2C19 activ, MRP resist rev, CYP2C9 activ)
Cc1cc2nc(-c3ccc(SCC(=O)N4CCN(C(=O)c5ccco5)CC4)nc3)[nH]c2cc1C	CYP2C19 inhib 72.2, CYP2C9 inhib 83.8
COC(=O)[C@H](Cc1ccccc1)NC(=O)O[C@@H]1C(=O)c2cc(Br)ccc2O[C@H]1c1cccc(OC)c1	none (no result: CYP2C19 inhib, CYP2C9 inhib, CYP2C19 activ, MRP resist rev, CYP2C9 activ)
O=C(c1c(F)c(F)c(F)c(F)c1F)N1CCc2ccccc21	none (no result: CYP2C19 inhib, CYP2C9 inhib, CYP2C19 activ, CYP2C9 activ, MRP-1 activ)
O=C(O)c1ccccc1OCCOc1ccccc1	none
COc1cccc(-c2cc(C(F)(F)F)n3ncc(C(=O)NCC4CCCO4)c3n2)c1 (stereo unspecified)	CYP2C9 inhib 55
COc1nnc(-c2ccc(N3CCOCC3)c(NC(=O)C3CCCCC3)c2)c2ccccc12	none (no result: MRP resist rev)
CC(=O)CCn1c(=O)n(CCC(C)=O)c(=O)n(CCC(C)=O)c1=O	none (no result: CYP2C19 inhib, CYP2C9 inhib, CYP2C19 activ, CYP2C9 activ)
O=C(CN1CCC(n2nnc3cc(F)ccc32)CC1)NCCc1ccccc1	none (no result: CYP2C19 inhib, CYP2C9 inhib, CYP2C19 activ, CYP2C9 activ)
CCOC(=O)C1CCCN(Cc2c(Cl)cccc2Cl)C1 (stereo unspecified)	none
CCCCCCN1C(=O)C(O)=C(C(C)=O)C1c1ccc(Cl)cc1 (stereo unspecified)	CYP2C9 inhib 75
Cc1ccc(-n2c(SCC(N)=O)nnc2-c2ccc(S(=O)(=O)N3CCCCC3)cc2)c(C)c1	CYP2C9 inhib 82
CC1CC(C)CN(c2ccc(C(=O)NCc3ccc4c(c3)OCO4)cc2[N+](=O)[O-])C1 (stereo unspecified)	none (no result: CYP2C19 inhib, CYP2C9 inhib, CYP2C19 activ, MRP resist rev, CYP2C9 activ)
Cc1cc(NCCCN2CCOCC2)n2c(nc3ccccc32)c1C#N	CYP2C19 inhib 50.7
Cc1cc2ccccc2cc1CN1CCOCC1	CYP2C19 inhib 58
CCCc1nc(SCc2ccccn2)c2c(=O)n(C)c(=O)n(C)c2n1	CYP2C9 inhib 71
Cc1ccc2nc(SCn3nnc4ccccc4c3=O)[nH]c2c1	none (no result: CYP2C19 inhib, CYP2C9 inhib, CYP2C19 activ, MRP resist rev, CYP2C9 activ)
N#Cc1cccc(NC(=O)CSc2ccc3c4c(cccc24)C(=O)c2ccccc2-3)c1	CYP2C9 inhib 74 (no result: MRP resist rev)
CCN1CCN(C(=O)c2c(-c3c(F)cccc3Cl)noc2C)CC1	none
CCN(CC)c1nc(C)nc2c1cnn2CCc1ccccc1	CYP2C19 inhib 97 (no result: MRP resist rev)
O=C(CN1CCC(n2nnc3cc(F)ccc32)CC1)NC1CC1	none
Cc1[nH]c2ccccc2c1C(=O)COC(=O)C1CC(=O)N(Cc2ccccc2)C1 (stereo unspecified)	CYP2C19 inhib 77.6, CYP2C9 inhib 67.3
CC(C)(CNS(=O)(=O)c1ccc(Cl)cc1)N1CCCCC1	CYP2C19 inhib 64
CS/C(=N\S(=O)(=O)c1ccc(Cl)cc1)c1ccccc1	CYP2C19 inhib 96, CYP2C9 inhib 89 (no result: MRP resist rev)
CC(C)CCNC(=O)C1CCN(S(=O)(=O)c2ccc3c(c2)CCC(=O)N3)CC1	CYP2C9 inhib 59
c1ccc(-n2ncc3c(NCc4cccs4)ncnc32)cc1	CYP2C19 inhib 60, CYP2C9 inhib 81
Cc1onc(-c2ccccc2)c1C(=O)Nc1nnc(COc2ccc(Cl)cc2)s1	CYP2C19 inhib 54, CYP2C9 inhib 98
CN(CCNC(=O)C1CCN(S(=O)(=O)c2cnc[nH]2)CC1)Cc1ccccc1	CYP2C9 inhib 52
CN1CCN(C(=S)c2ccc(OCC(=O)Nc3cccc(C(F)(F)F)c3)cc2)CC1	none (no result: CYP2C19 inhib, CYP2C9 inhib, CYP2C19 activ, MRP resist rev, CYP2C9 activ)
CS(=O)(=O)c1ccc(Cl)c(NC(=O)c2ccc3ccccc3c2)c1	none (no result: CYP2C19 inhib, CYP2C9 inhib, CYP2C19 activ, MRP resist rev, CYP2C9 activ)
CNC(=O)CN(C)S(=O)(=O)c1ccc(F)cc1	none
CCn1c(COc2ccc(=O)n(-c3ccccc3)n2)nnc1SCc1ccccc1C	CYP2C9 inhib 61 (no result: MRP resist rev)
O=S(=O)(NCc1ccncc1)c1ccccc1	CYP2C19 inhib 91
Nc1ncc2c(n1)CC(c1ccco1)CC2=O (stereo unspecified)	none
CC(C)CN(CC(C)C)S(=O)(=O)N1CCC(C(=O)NC2CCCCCCC2)CC1	none (no result: MRP resist rev)
Cc1ccc2nc(SCc3nnc(-c4cccs4)o3)[nH]c2c1	CYP2C9 inhib 51.4
CCOc1ccc(Cl)cc1S(=O)(=O)N1CCCC1	CYP2C19 inhib 53, CYP2C9 activ 2.2
Cc1ccc(-c2nc(C3CCCN(S(=O)(=O)c4ccc(C(C)(C)C)cc4)C3)no2)cc1 (stereo unspecified)	none (no result: MRP resist rev)
COc1ccc(Cl)cc1N(CC(=O)NCC(C)C)S(=O)(=O)c1ccc(C)c([N+](=O)[O-])c1	none (no result: CYP2C19 inhib, CYP2C9 inhib, CYP2C19 activ, MRP resist rev, CYP2C9 activ)
CN1c2ccccc2C(C)(C)C12CCCC(=O)N2 (stereo unspecified)	none
Nc1cc(=O)[nH]c(SCc2nnc(-c3ccccc3)o2)n1	none
CC(C)Sc1nnc([C@H](Cc2c[nH]c3ccccc23)NC(=O)OC(C)(C)C)o1	none
COc1cc(C2NC(=O)NC(C)=C2C(=O)OCc2ccc(C)cc2)cc(OC)c1O (stereo unspecified)	none
O=S(=O)(NC1CC2CCC1C2)c1ccc2c(c1)OCCO2 (stereo unspecified)	CYP2C19 inhib 96.9, CYP2C9 inhib 77.5
Clc1ccc(CSc2nncn2-c2ccccn2)cc1	CYP2C19 inhib 68
CN1/C(=C\C(=O)COC(=O)Cn2nnc(-c3ccccc3)n2)C(C)(C)c2ccccc21	CYP2C9 inhib 74
COc1ccc(C2C(=O)N(C3CCCCC3)CC(=O)N2Cc2ccc3c(c2)OCO3)cc1 (stereo unspecified)	none (no result: MRP resist rev)
COc1ccc(N2CCN(C(=O)c3ccc(NS(=O)(=O)c4ccc(F)c(F)c4)cc3)CC2)cc1	CYP2C9 inhib 93
CCCCC(NC(C)=O)c1nc2ccccc2[nH]1 (stereo unspecified)	CYP2C19 inhib 64 (no result: MRP resist rev)
O=C(OCc1ccc2c(c1)OCO2)c1ccc(S(=O)(=O)N2CCCC2)cc1	CYP2C19 inhib 83, CYP2C9 inhib 97
CC(CN1CCCCC1)OC(=O)C(C)(c1ccccc1)c1ccccc1 (stereo unspecified)	CYP2C19 inhib 54, CYP2C9 inhib 68
O=C1c2ccccc2CCC12N=NCC2c1ccc(Br)cc1 (stereo unspecified)	CYP2C19 inhib 98.7
O=C(Nc1ccc(-c2nc3ccccc3s2)c(OC(=O)c2ccccc2)c1)c1ccccc1	none (no result: CYP2C19 inhib, CYP2C9 inhib, CYP2C19 activ, MRP resist rev, CYP2C9 activ)
O=C(Nn1cnnc1)c1ccccc1-c1ccccc1	none
O=C(O)/C=C/c1cn(Cc2ccccc2)nc1-c1ccccc1	none
O=C(CCNC(=O)OCc1ccccc1)NC1CCCCCC1	none (no result: CYP2C19 inhib, CYP2C9 inhib, CYP2C19 activ, MRP resist rev, CYP2C9 activ)
CCN(CC(=O)NC(C)C)C(=O)c1ccc(S(=O)(=O)N(C)c2ccccc2OC)cc1	none
COc1ccc(S(=O)(=O)NC2CC3CCC2C3)cc1Cl (stereo unspecified)	none
O=C(NNS(=O)(=O)c1ccc([N+](=O)[O-])cc1)c1cnn(-c2ccccc2)c1-n1cccc1	none (no result: CYP2C19 inhib, CYP2C9 inhib, CYP2C19 activ, MRP resist rev, CYP2C9 activ)
Cc1ccc(S(=O)(=O)c2c(C)nn(C(C)(C)C)c2OC(=O)C2CCCC2)cc1	CYP2C9 inhib 61
COc1ccc(Cl)cc1NC(=O)COc1cccc(-n2cnnn2)c1	CYP2C9 activ 3.3
O=C(NCCSc1c[nH]c2ccccc12)C1CC1	none
N#CC1=C(N)Oc2c(ccc3cccnc23)C1c1cccnc1 (stereo unspecified)	none (no result: CYP2C19 inhib, CYP2C9 inhib, CYP2C19 activ, MRP resist rev, CYP2C9 activ)
CCn1c(=O)n(CC(=O)NCc2ccccc2OC)c(=O)c2ccccc21	CYP2C19 inhib 54
